Test results from PubChem BioAssay AID1159580 (chemical genetic matrix, 2015).
The whole screen tested about 5,500 compounds, of which about 2,000 (36%) were called active. Not shown: some 18% with an inconclusive outcome. No stated cut-off is given here; in the data, active means normalized growth mostly below about 0.91 (no sharp cut-off); inconclusive means no clear call, values can overlap the other calls; inactive means mostly above about 0.92. This is one part of the list.

Assay: chemical genetic growth profiling, strain panel (AID 1159580);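 further: tested at 20 µM; growth read once vehicle control cultures reached saturation at 30 °C; 1 = growth at the plate median or of vehicle wells; lower values mean less growth of the strain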
Conditions: growth OD
[1] = S. cerevisiae deletion strains, locus YAL013W, strain DEP1, active compounds read low
[2] = S. cerevisiae deletion strains, locus YBR229C, strain ROT2, active compounds read low
[3] = S. cerevisiae deletion strains, locus YDL101C, strain DUN1, active compounds read low
[4] = S. cerevisiae deletion strains, locus YDR150W, strain NUM1, active compounds read low
[5] = S. cerevisiae deletion strains, locus YEL061C, strain CIN8, active compounds read low
[6] = S. cerevisiae deletion strains, locus YGR078C, strain PAC10, active compounds read low
[7] = S. cerevisiae deletion strains, locus YHR030C, strain SLT2, active compounds read low
[8] = S. cerevisiae deletion strains, locus YHR087W, strain rtc3, active compounds read low
[9] = S. cerevisiae deletion strains, locus YJL187C, strain SWE1, active compounds read low
[10] = S. cerevisiae deletion strains, locus YJR043C, strain POL32, active compounds read low
[11] = S. cerevisiae deletion strains, locus YJR075W, strain HOC1, active compounds read low
[12] = S. cerevisiae deletion strains, locus YLR039C, strain RIC1, active compounds read low
[13] = S. cerevisiae deletion strains, locus YLR058C, strain SHM2 (second series), active compounds read low
[14] = S. cerevisiae deletion strains, locus YLR085C, strain ARP6, active compounds read low
[15] = S. cerevisiae deletion strains, locus YLR262C, strain YPT6, active compounds read low
[16] = S. cerevisiae deletion strains, locus YML094W, strain GIM5, active compounds read low
[17] = S. cerevisiae deletion strains, locus YMR219W, strain ESC1, active compounds read low
[18] = S. cerevisiae deletion strains, locus YMR263W, strain SAP30, active compounds read low
[19] = S. cerevisiae deletion strains, locus YMR307W, strain GAS1, active compounds read low
[20] = S. cerevisiae deletion strains, locus YNL153C, strain GIM3, active compounds read low
[21] = S. cerevisiae deletion strains, locus YNL298W, strain CLA4 (second series), active compounds read low
[22] = S. cerevisiae deletion strains, locus YNL322C, strain KRE1, active compounds read low
[23] = S. cerevisiae deletion strains, locus YNR030W, strain Alg12, active compounds read low
[24] = S. cerevisiae deletion strains, locus YPL055C, strain LGE1, active compounds read low
[25] = S. cerevisiae deletion strains, locus YPL241C, strain CIN2, active compounds read low
[26] = S. cerevisiae deletion strains, locus YPR135W, strain CTF4, active compounds read low
[27] = S. cerevisiae deletion strains, locus YGR229C, strain SMI1, active compounds read low

Measured: normalized growth

Cc1ccc(C(=O)c2ccccc2[N+](=O)[O-])cc1
inactive: [1] 0.989 | [2] 0.99 | [3] 0.983 | [4] 0.957 | [5] 0.979 | [6] 0.982 | [7] 0.797 | [8] 0.964 | [9] 0.987 | [10] 0.99 | [11] 0.943 | [12] 0.913 | [13] 0.995 | [14] 0.9 | [15] 0.948 | [16] 0.96 | [17] 0.98 | [18] 0.98 | S. cerevisiae deletion strains, locus YNL128W, strain TEP1, active compounds read low 1.01 | [20] 0.954 | [21] 0.934 | [22] 0.997 | [23] 0.939 | S. cerevisiae deletion strains, locus YOL006C, strain TOP1, active compounds read low 0.779 | [24] 0.946 | [26] 0.8 | S. cerevisiae strains, strain wild type, active compounds read low 1
active: [19] 0.622 | [25] 0.828

O=C(c1cc(O)c(O)c([N+](=O)[O-])c1)c1ccccc1F
inactive: S. cerevisiae deletion strains, locus YAL040C, strain CLN3, active compounds read low 0.964 | S. cerevisiae deletion strains, locus YCL061C, strain MRC1 (second series), active compounds read low 0.953 | S. cerevisiae deletion strains, locus YDR363W, strain ESC2, active compounds read low 0.98 | S. cerevisiae deletion strains, locus YER002W, strain NOP16, active compounds read low 0.978 | [6] 0.977 | [27] 0.886 | [19] 0.966 | S. cerevisiae deletion strains, locus YNL175C, strain NOP13, active compounds read low 0.985 | S. cerevisiae deletion strains, locus YNL197C, strain WHI3, active compounds read low 0.97 | S. cerevisiae deletion strains, locus YNL224C, strain SQS1, active compounds read low 0.969 | S. cerevisiae deletion strains, locus YOR083W, strain WHI5 (second series), active compounds read low 0.996 | [25] 0.99

CCOC(=O)CSc1nnc(-c2cc(C(C)(C)C)nn2Cc2cccc(C)c2)n1C1CCCCC1
inactive: [1] 1.03 | [2] 0.989 | [3] 1.01 | [4] 1 | [5] 0.997 | [6] 1.01 | [27] 0.993 | [7] 0.92 | [8] 0.986 | [9] 0.994 | [10] 0.994 | [11] 0.98 | [12] 0.909 | [13] 0.99 | [14] 0.975 | [15] 0.901 | [16] 1.02 | [17] 0.998 | [18] 1 | [20] 1.02 | [21] 1 | [22] 0.994 | [23] 0.987 | [24] 1.03 | [25] 0.968 | [26] 1.01

Clc1ccc(-c2csc(Nc3ccccc3)n2)s1
inactive: S. cerevisiae deletion strains, locus YAR019C, strain CDC15, active compounds read low 0.933 | S. cerevisiae deletion strains, locus YBL105C, strain PKC1, active compounds read low 0.933 | S. cerevisiae deletion strains, locus YBR135W, strain CKS1, active compounds read low 0.929 | S. cerevisiae deletion strains, locus YBR136W, strain MEC1, active compounds read low 0.923 | S. cerevisiae deletion strains, locus YBR160W, strain CDC28, active compounds read low 0.925 | S. cerevisiae deletion strains, locus YDL017W, strain CDC7, active compounds read low 0.928 | S. cerevisiae deletion strains, locus YDL028C, strain MPS1, active compounds read low 0.936 | [3] 0.943 | S. cerevisiae deletion strains, locus YDL108W, strain KIN28, active compounds read low 0.926 | S. cerevisiae deletion strains, locus YDL132W, strain cdc53, active compounds read low 0.94 | S. cerevisiae deletion strains, locus YDR052C, strain DBF4, active compounds read low 0.933 | S. cerevisiae deletion strains, locus YDR054C, strain cdc34, active compounds read low 0.907 | S. cerevisiae deletion strains, locus YDR226W, strain ADK1, active compounds read low 0.936 | S. cerevisiae deletion strains, locus YFL009W, strain cdc4, active compounds read low 0.929 | S. cerevisiae deletion strains, locus YFL029C, strain CAK1, active compounds read low 0.923 | S. cerevisiae deletion strains, locus YFR003C, strain YPI1, active compounds read low 0.933 | S. cerevisiae deletion strains, locus YFR028C, strain CDC14, active compounds read low 0.926 | S. cerevisiae deletion strains, locus YIL147C, strain SLN1, active compounds read low 0.932 | S. cerevisiae deletion strains, locus YJR016C, strain ILV3, active compounds read low 0.925 | S. cerevisiae deletion strains, locus YKL193C, strain SDS22, active compounds read low 0.921 | S. cerevisiae deletion strains, locus YMR001C, strain CDC5, active compounds read low 0.925 | S. cerevisiae deletion strains, locus YMR277W, strain FCP1, active compounds read low 0.921 | S. cerevisiae deletion strains, locus YNL006W, strain LST8, active compounds read low 0.932 | S. cerevisiae deletion strains, locus YNL161W, strain CBK1, active compounds read low 0.923 | S. cerevisiae deletion strains, locus YNL207W, strain RIO2, active compounds read low 0.915 | S. cerevisiae deletion strains, locus YNL222W, strain SSU72, active compounds read low 0.931 | S. cerevisiae deletion strains, locus YOL078W, strain AVO1, active compounds read low 0.926 | S. cerevisiae deletion strains, locus YOR329C, strain SCD5, active compounds read low 0.922 | S. cerevisiae deletion strains, locus YPL209C, strain IPL1, active compounds read low 0.915 | S. cerevisiae deletion strains, locus YPR025C, strain CCL1, active compounds read low 0.926 | S. cerevisiae deletion strains, locus YPR106W, strain ISR1, active compounds read low 0.906 | S. cerevisiae deletion strains, locus YPR111W, strain DBF20, active compounds read low 0.917 | S. cerevisiae deletion strains, strain NNK1, active compounds read low 0.916 | S. cerevisiae deletion strains, strain TSCII, active compounds read low 0.92
active: S. cerevisiae deletion strains, locus YDL214C, strain PRR2, active compounds read low 0.382 | S. cerevisiae deletion strains, locus YDR477W, strain SNF1, active compounds read low 0.24 | S. cerevisiae deletion strains, locus YER123W, strain YCK3, active compounds read low 0.354 | S. cerevisiae deletion strains, locus YER133W, strain GLC7, active compounds read low 0.363 | S. cerevisiae deletion strains, locus YFR019W, strain FAB1, active compounds read low 0.593 | S. cerevisiae deletion strains, locus YGR040W, strain KSS1, active compounds read low 0.311 | S. cerevisiae deletion strains, locus YGR052W, strain FMP48, active compounds read low 0.203 | S. cerevisiae deletion strains, locus YGR092W, strain DBF2, active compounds read low 0.33 | [7] 0.146 | S. cerevisiae deletion strains, locus YHR079C, strain IRE1, active compounds read low 0.452 | S. cerevisiae deletion strains, locus YHR082C, strain KSP1, active compounds read low 0.23 | S. cerevisiae deletion strains, locus YHR205W, strain SCH9, active compounds read low 0.273 | S. cerevisiae deletion strains, locus YJL095W, strain BCK1, active compounds read low 0.224 | S. cerevisiae deletion strains, locus YJL157C, strain FAR1, active compounds read low 0.434 | S. cerevisiae deletion strains, locus YJR066W, strain TOR1 (second series), active compounds read low 0.471 | S. cerevisiae deletion strains, locus YJR066W, strain TOR1, active compounds read low 0.276 | S. cerevisiae deletion strains, locus YKL048C, strain ELM1, active compounds read low 0.771 | S. cerevisiae deletion strains, locus YKL067W, strain YNK1, active compounds read low 0.521 | S. cerevisiae deletion strains, locus YKL101W, strain HSL1, active compounds read low 0.451 | S. cerevisiae deletion strains, locus YKL203C, strain TOR2, active compounds read low 0.385 | S. cerevisiae deletion strains, locus YLR113W, strain HOG1, active compounds read low 0.216 | S. cerevisiae deletion strains, locus YLR133W, strain CKI1, active compounds read low 0.39 | S. cerevisiae deletion strains, locus YLR403W, strain SFP1, active compounds read low 0.332 | S. cerevisiae deletion strains, locus YML070W, strain DAK1, active compounds read low 0.408 | S. cerevisiae deletion strains, locus YMR205C, strain PFK2 (second series), active compounds read low 0.578 | S. cerevisiae deletion strains, locus YNL020C, strain ARK1, active compounds read low 0.419 | S. cerevisiae deletion strains, locus YNL183C, strain NPR1, active compounds read low 0.148 | S. cerevisiae deletion strains, locus YNL307C, strain MCK1 (second series), active compounds read low 0.28 | S. cerevisiae deletion strains, locus YOL136C, strain PFK27, active compounds read low 0.453 | S. cerevisiae deletion strains, locus YOR061W, strain CKA2, active compounds read low 0.414 | S. cerevisiae deletion strains, locus YOR119C, strain RIO1, active compounds read low 0.409 | S. cerevisiae deletion strains, locus YOR231W, strain MKK1, active compounds read low 0.435 | S. cerevisiae deletion strains, locus YPL031C, strain PHO85, active compounds read low 0.295 | S. cerevisiae deletion strains, locus YPL153C, strain RAD53, active compounds read low 0.438 | S. cerevisiae deletion strains, locus YPL204W, strain HRR25, active compounds read low 0.435 | S. cerevisiae deletion strains, locus YPL256C, strain CLN2, active compounds read low 0.289
